Data reported in PubChem BioAssay (EPA / NIEHS).
Where a structure was tested more than once in an assay, its records may differ in their call. Active and inactive are the calls of the source. The calls were made as follows: active = hit-call score of the fitted dose curve at least 0.9, where 1 is the maximum; inactive = score below 0.9.

These compounds were tested against Hepatocyte nuclear factor 6 (Homo sapiens) (UniProt Q9UBC0) (assay: ATG_HNF6_CIS: Attagene CIS-FACTORIAL HepG2 Assay for human Hepatocyte Nuclear Factor 6 (HNF6) (AID 2282952)). Settings: HepG2 Attagene cis-factorial HNF6 reporter transcription; actives raise or lower the signal.
Hepatocyte nuclear factor 6 (Homo sapiens), sequence (Q9UBC0 whole entry, looked up): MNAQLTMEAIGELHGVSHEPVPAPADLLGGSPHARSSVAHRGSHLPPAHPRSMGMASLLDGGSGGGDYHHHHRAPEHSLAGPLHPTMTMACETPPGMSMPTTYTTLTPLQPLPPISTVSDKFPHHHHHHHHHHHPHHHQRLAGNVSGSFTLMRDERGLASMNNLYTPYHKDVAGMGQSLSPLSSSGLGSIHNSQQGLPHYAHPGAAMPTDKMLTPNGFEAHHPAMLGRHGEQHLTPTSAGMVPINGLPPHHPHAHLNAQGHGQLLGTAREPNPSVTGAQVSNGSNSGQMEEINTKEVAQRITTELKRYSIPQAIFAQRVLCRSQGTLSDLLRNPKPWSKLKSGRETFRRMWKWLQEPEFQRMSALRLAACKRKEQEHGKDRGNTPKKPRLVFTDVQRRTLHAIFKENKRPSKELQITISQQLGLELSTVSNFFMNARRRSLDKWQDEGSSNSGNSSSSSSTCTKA
Procedure: ATG_CIS is a cell-based, multiplexed-readout assay that uses HepG2, a human liver cell line, with measurements taken at 24 hours after chemical dosing in a 24-well plate.ATG_HNF6_CIS is one of 52 assay component(s) measured or calculated from the ATG_CIS assay. It is designed to make measurements of mRNA induction, a form of inducible reporter, as detected with fluorescence intensity signals by Reverse transcription polymerase chain reaction (RT-PCR) and Capillary electrophoresis technology.Data from the assay component ATG_HNF6_CIS was analyzed into 1 assay endpoint. This assay endpoint, ATG_HNF6_CIS, was analyzed with bidirectional fitting relative to DMSO as the negative control and baseline of activity. Using a type of inducible reporter, measures of mRNA for gain or loss-of-signal activity can be used to understand the reporter gene at the transcription factor-level as they relate to the gene ONECUT1. Furthermore, this assay endpoint can be referred to as a primary readout, because this assay has produced multiple assay endpoints where this one serves a reporter gene function. To generalize the intended target to other relatable targets, this assay endpoint is annotated to the dna binding intended target family, where the subfamily is homeobox protein.
Human liver HepG2 cells are transiently transfected with multiple reporter transcription units (MRTUs) in 6-well plates using FuGene 6 reagent (Roche; 3 ml FuGene/1 mg DNA). The MRTU constructs are regulated by a cis-regulating element (promoter). […] A major difference between the CIS and TRANS system is that in CIS activities of endogenous TFs are measured, whereas the TRANS assay evaluates changes in activities of exogenous, chimeric NR-Gal4 proteins. […] At the end of 24 hour incubation, total RNA was isolated using TriZol reagent (Invitrogen). The isolated RNA is then reverse-transcribed using oligo(dT) primer and Mo-MLV reverse transcriptase (Invitrogen) with DNAse I (Ambion) treatment for 30 min. The one-tenth of the produced cDNA was amplified by PCR using Taq DNA polymerase (Invitrogen) and two reporter sequence-specific primers. The PCR products were fluorescently labeled by primer extension with 6-arboxyfluorescein (6-FAM) 5'-labeled reporter sequence-specific primer (2 min at 95 C, 20 s at 68 C and 10 min at 72 C) and these products were digested with 5U of HpaI (New England Biolabs) for 2h at 37 C. The fragments were purified using Qiaquick PCR columns (Qiagen), analyzed on an ABI 3130xL genetic analyzer (Applied Biosystems) with peak positions identified by using a set of X-rhodamine (ROX)-labeled MapMarker1000 molecular weight standards (BioVentures). The raw capillary electrophoresis data was processed using Attagraph software (Attagene).
For `O=S(=O)(O)C(F)(F)C(F)(F)C(F)(F)C(F)(F)C(F)(F)C(F)(F)C(F)(F)C(F)(F)C(F)(F)C(F)(F)F`, the outcome was “inactive”. In the case of `CC1COCc2cc3c(cc21)C(C)(C)C(C)C3(C)C` (stereo not given), the outcome is reported as “inactive”. With `CC(=O)Nc1ccc(S(N)(=O)=O)cc1` the outcome was “inactive”. `C=CC(=O)OCCC(F)(F)C(F)(F)C(F)(F)C(F)(F)C(F)(F)C(F)(F)C(F)(F)C(F)(F)F` was tested, and the outcome was “inactive”. For `CCCCCCCC(OC)OC`, the outcome was “inactive”. `C=C(c1ccc(C(=O)O)cc1)c1cc2c(cc1C)C(C)(C)CCC2(C)C` was tested, and the outcome was “inactive”. For `COCC1CCC(CO)CC1` (stereo not given), the outcome was “inactive”. In the case of `CCCCc1ccc2ccccc2c1S(=O)(=O)O`, the outcome is reported as “inactive”. With `Oc1cc2ccccc2cc1O` the outcome was “inactive”. `Cn1sccc1=O` was tested, and the outcome was “inactive”. For `NC(=NCCCCCCN=C(N)/N=C(\N)Nc1ccc(Cl)cc1)/N=C(\N)Nc1ccc(Cl)cc1`, the AC50 was 25.7 µM (active) and the outcome was “inactive”. In the case of `CCOC(=O)CN[C@@H](C(=O)N1CC[C@H]1C(=O)NCc1ccc(/C(N)=N/O)cc1)C1CCCCC1`, the outcome is reported as “inactive”. In the case of `Oc1ccc(Cc2ccccc2O)cc1`, the outcome is reported as “inactive”. In the case of `NS(=O)(=O)O`, the outcome is reported as “inactive”. `CN(Cc1cnc2nc(N)nc(N)c2n1)c1ccc(C(=O)N[C@@H](CCC(=O)O)C(=O)O)cc1` was tested, and the outcome was “inactive”. With `CCc1ccccc1O` the outcome was “inactive”. For `CC(=O)CC(C)C`, the outcome was “inactive”. In the case of `O=C1Cc2ccccc2N1c1c(Cl)cccc1Cl`, the outcome is reported as “inactive”. `CNNCc1ccc(C(=O)NC(C)C)cc1` was tested, and the outcome was “inactive”. For `Oc1c(Cl)ccc(Cl)c1Cl`, the outcome was “inactive”. In the case of `O=C(O)C(F)(F)OC(F)(F)C(F)(F)OC(F)(F)C(F)(F)OC(F)(F)C(F)(F)C(F)(F)C(F)(F)F`, the outcome is reported as “inactive” and the AC50 is reported as 70.1 µM (active). In the case of `CC=O`, the outcome is reported as “inactive”. In the case of `C=CC(F)(F)C(F)(F)C(F)(F)C(F)(F)F`, the outcome is reported as “inactive”. `C=CC(=O)OCCN(CC)CC` was tested, and the outcome was “inactive”. With `COC(O)c1ccccc1` (stereo not given) the outcome was “inactive”. In the case of `COC1=CC(=O)C[C@@H](C)[C@]12Oc1c(Cl)c(OC)cc(OC)c1C2=O`, the outcome is reported as “inactive”. For `CCCCCCCCCCCCOC(=O)c1cc(O)c(O)c(O)c1`, the outcome was “inactive”. For `COc1cc(OC)nc(NC(=O)NS(=O)(=O)Nc2ccccc2C(=O)N(C)C)n1`, the outcome was “inactive”. With `CCCCCCCCCCCCCCCC(=O)OC` the outcome was “inactive”. In the case of `CC1CNCC(C)O1` (stereo not given), the outcome is reported as “inactive”. For `C[C@]12CC[C@@H]3c4ccc(O)cc4CC[C@H]3[C@@H]1C[C@@H](O)[C@@H]2O`, the outcome was “inactive”. With `C=COC(=O)C(C)(C)CCCCCC` the outcome was “inactive”. With `CC(C)(c1ccc(Oc2ccc(N)cc2)cc1)c1ccc(Oc2ccc(N)cc2)cc1` the outcome was “inactive”. With `NCCN` the outcome was “inactive”. In the case of `CCCCC(CC)C(=O)OCCOCCOCCOCCOC(=O)C(CC)CCCC` (stereo not given), the outcome is reported as “inactive”. With `CCCCCCCCC1CCC(=O)O1` (stereo not given) the outcome was “inactive”. In the case of `CCc1cccc(CC)c1NC(=O)C(=O)O`, the outcome is reported as “inactive”. With `O=S(=O)(c1ccc(OCc2ccccc2)cc1)c1ccccc1O` the AC50 was 61.3 µM (active).
